Screening data deposited in PubChem BioAssay by several laboratories.
An excerpt weighted towards active compounds, which were near 0.29% of everything screened.
Mtb hypoxia inh – Mtb hypoxia fluorescent reporter inhibition; M. tuberculosis hypoxia-regulated fluorescent reporter, fluorescence; fluorescence inhibition, % (test concentration not listed); 300,000 compounds, 0.1% hits; in the data active = fluorescence inhibition mostly above about 23%, no sharp cut-off; inactive = mostly below about 17%
Vc quorum ag-1 – inducers of Vibrio cholerae quorum light production without autoinducers | V. cholerae BH1578 lux reporter, luminescence, 6 h | activation, % at 18.7 µM | 350,000 compounds, 0.16% hits | AID 588436; in the data active = activation mostly above about 9.7%, no sharp cut-off
Y pestis TopoI – inhibitors of Yersinia pestis topoisomerase I | Y. pestis Topo-I cleavage product accumulation, plate reader | activity, % at 10 µM | 360,000 compounds, 0.064% hits | AID 504884; in the data active = activity above about 50%, passing the limit was not always enough
Vc quorum ag-2 – inducers of V. cholerae quorum light production without autoinducers; shares compounds with Vc quorum ag-1; V. cholerae BH1578 lux reporter, luminescence, 6 h; activation, % at 50 µM; 620 tested, under 10 active; AID 602243; call rule not given here
HeLa tox – kills HeLa cells within 24 hours; 25 tested, under 10 active; shares compounds with Vc quorum ag-1; activity change, negative = cytotoxicity, % at 35 µM; HeLa viability, CellTiter-Glo ATP luminescence;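 active = signal drop with fitted half-maximal concentration at or below twice the highest valid dose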
The depositor's hits bear a star; i = inactive; ? = inconclusive; nt = no result shown; + = active, no number.

SMILES	Mtb hypoxia inh	Vc quorum ag-1	Y pestis TopoI	Vc quorum ag-2	others
CC(=C1SC(=S)N(CCC(=O)O)C1=O)c1ccc(O)cc1	-2	nt	nt	nt
COCc1c(C(=O)NN=Cc2ccncc2)nnn1-c1nonc1N	4	nt	nt	nt
CCOc1ccc2[nH]c(=O)c(CN(Cc3nnnn3Cc3ccco3)C3CCCCC3)cc2c1	nt	1	5	nt
CN(Cc1c(C(=O)NN=Cc2cccc(Cl)c2)nnn1-c1nonc1N)c1ccccc1	1	nt	nt	nt
CC(=O)c1ccc(OCc2cc(C(=O)N3CC[C@@H]4CCCC[C@H]4C3)no2)cc1	7	i	36	nt
O=C(CN1CCCCC1)Nc1cccc(Cl)c1	-7	-1	1	nt
COc1cc2c(cc1OC)CN(CC(=O)Nc1ccc(Cl)cc1Cl)CC2	1	-2	9	nt
COc1ccc(N2CCN(C(=O)COc3ccc4ccccc4c3)CC2)cc1	6	12	16	0
CCCc1cc(=O)n2[nH]cc(-c3ccc(Cl)cc3)c2n1	-1	41*	-3	0
CN1CCCC1=CC=C1C(=O)N(C)C(=S)N1C	5	nt	nt	nt
Cc1nnc(SCc2cccc3ccccc23)n(N)c1=O	8	-2	4	nt
O=c1c2cc(N3CCOCC3)ccc2[nH]c(=S)n1CC1CCCO1 (configuration not stated)	3	12	9	0
CN(C)c1ccc(C=NNC(=O)CNC(=O)/C=C/c2ccco2)cc1	7	nt	nt	nt
CCOC(=O)C1CCN(C(=O)Nc2ccc3c(c2)nc(C)n3C)CC1	-1	?	-5	0
CCN(CC)CCNC(=O)c1ccc(NC(=O)Cc2ccsc2)cc1	3	i	-4	nt
COCCCn1c(=S)[nH]c2ccc(N3CCOCC3)cc2c1=O	4	12	9	0
O=C(Nc1ccccc1OC(F)F)c1ccccc1	11	-2	10	nt
Cc1nnc2c3ccccc3c(-c3ccc(O)cc3)nn12	12	84*	4	412
COCCCNC(=O)c1ccc2c(=O)n(C3CCCC3)c(=S)[nH]c2c1	4	7	4	0
Cc1ccc(C)c(NC(=S)NN=CC(C)c2ccccc2)c1 (configuration not stated)	-5	nt	nt	nt
Cc1cccc(OCC(=O)N2CCOCC2)c1	15	i	4	nt
O=C(c1cc2ccccc2cc1O)N1CCN(c2ccccc2O)CC1	6	12	-8	0
CCCC(C)NC(=O)Cc1ccccc1 (configuration not stated)	11	0	8	nt
Cc1ccc(CC2(c3ccccc3)NC(=O)NC2=O)cc1 (configuration not stated)	-4	-3	-7	nt
CCC(C)NC(=O)Cc1ccc(-c2ccccc2)cc1 (configuration not stated)	0	+	-7	i	HeLa tox=-6
SMILES	Mtb hypoxia inh	Vc quorum ag-1	Y pestis TopoI	Vc quorum ag-2	others
O=C(NN=Cc1cc2ccccc2[nH]1)c1ccccc1Cl	1	nt	nt	nt
CCN(CCNC(=O)C1CCCN(S(=O)(=O)CC)C1)c1ccccc1 (configuration not stated)	6	12	9	0
O=Cc1c(N2CCN(c3ccccc3)CC2)nc2ccccn2c1=O	22	0	1	nt
Cc1ccc(SCc2cc(=O)[nH]c(Nc3nc(C)c4ccccc4n3)n2)cc1	0	i	-1	nt
COC(=O)C1=C(c2ccccc2)CC2CCC1N2C(=O)NCc1ccco1 (configuration not stated)	13	nt	nt	nt
Cc1nn(-c2ccc([N+](=O)[O-])cc2)c2c1C(c1ccc(OC(F)F)cc1)N1C(=N2)C(=O)Nc2ccccc21 (configuration not stated)	nt	0	-12	nt
Cc1ccc2c(c1)CC1(CN2C)C(=O)NC(=O)N(c2ccccc2C)C1=O (configuration not stated)	-1	i	-5	nt
Clc1cccc(-c2ccc(/C=N/n3cnnc3)o2)c1Cl	nt	nt	6	nt
OC[C@@H]1CN(Cc2cccs2)C[C@H](n2cnc3c(N4CCCC4)ncnc32)O1	nt	-1	-7	nt
CCOC(=O)C1CCN(C(=O)COc2ccc(N(C)S(=O)(=O)c3ccc(OCC)cc3)cc2)CC1	-6	0	23	nt
CC(=NNC(=O)c1c(C)nc2ccccn12)c1ccco1	-5	nt	nt	nt
CCOc1ccccc1N(CC(=O)Nc1ccc2c(c1)OCCO2)S(C)(=O)=O	nt	21	2	0
CCC(=NC(C)c1ccccc1)c1c(O)[nH]c(=O)[nH]c1=O (configuration not stated)	-1	0	5	nt
CC(=O)Nc1ccc(Nc2nc(C)nc3c2oc2ccccc23)cc1	13	17*	-11	12
Cc1cnc(C(=O)OCC(=O)NC(=O)NC(C)C)cn1	-6	33*	-5	0
CCOc1ccc(/C(O)=C2/C(=O)C(=O)N(CCOCCO)C2c2ccccn2)cc1 (configuration not stated)	2	14	1	0
CCOC(=O)c1c(NC(=S)Nc2ccc(Cl)cc2)sc(C)c1C	nt	12	11	1
Cn1c(=O)c(=O)n(C)c2cc(S(=O)(=O)CCC(=O)Nc3c(F)c(F)c(F)c(F)c3F)ccc21	-7	0	2	nt
Cc1ccc(C2(C)CC(C)(C)N(C(=O)CSc3nnc(C)s3)c3ccccc32)cc1 (configuration not stated)	-10	0	35	nt
COc1cc2nc(NCC3CCCO3)n3nc(-c4cccnc4)nc3c2cc1OC (configuration not stated)	4	-1	12	nt
CN(Cc1nc2ccccc2n1C)C(=O)c1ccco1	0	12	3	0
CCCn1nnnc1NCc1cccc(OC)c1	7	1	5	nt
CCCCC(C(=O)O)C(C)CC(=O)Nc1cccc(C(=O)O)c1 (configuration not stated)	-1	i	-5	nt
CCN(CC)C(=N)C(C#N)=NNc1ccc(C)cc1	6	nt	nt	nt
COC(=O)C1=C(c2ccc(OC(F)(F)F)cc2)CC2CCC1N2C(=O)NCCCOC(C)C (configuration not stated)	9	nt	nt	nt
SMILES	Mtb hypoxia inh	Vc quorum ag-1	Y pestis TopoI	Vc quorum ag-2	others
CC(=NNc1nc(N)cc(Cl)n1)c1ccc(F)cc1	14	nt	nt	nt
Cc1ccc(C=NNC(=O)c2cccc([N+](=O)[O-])c2)o1	8	nt	nt	nt
COc1ccc(Cc2nn[nH]n2)cc1	5	7.6*	0	0
CCCS(=O)(=O)N1CCCC(C(=O)NCCCN(C)c2ccccc2)C1 (configuration not stated)	12	17*	20	0
CC1CCN(c2c(NCC3CCC(C(=O)NCCCc4ccccc4)CC3)c(=O)c2=O)CC1 (configuration not stated)	-9	nt	nt	nt
COc1cc(OC)c(OC)cc1CNC(C)C(O)c1ccccc1 (configuration not stated)	-12	18	2	0
COc1ccccc1C=CC(=O)Oc1cccc2cccnc12	4	nt	nt	nt
Cc1ccccc1C(=O)Nc1ccc(-c2nc3ccc(C(=O)c4ccccc4)cc3[nH]2)cc1	-4	12	-1	0
Cc1ccc(S(=O)(=O)N(C)c2ccc(OCC(=O)N3CCCCC3)cc2)cc1	10	12	7	2
CC(C)CC(=O)Nc1ccccc1N1CCN(C(=O)c2ccccc2)CC1	nt	34*	1	0
